Data taken from PubChem BioAssay AID1159580 (chemical genetic matrix, 2015).
Hit rate of the full screen: of about 5,500 compounds, about 2,000 (36%) were called active. Not shown: some 18% with an inconclusive outcome. Cut-off read from the data, not from the text of the source: active = normalized growth mostly below about 0.91 (no sharp cut-off); inconclusive = no clear call, values can overlap the other calls; inactive = mostly above about 0.92. The list shows a part of the results.

Assay: chemical genetic growth profiling, strain panel (AID 1159580);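 note: tested at 20 µM; growth read once vehicle control cultures reached saturation at 30 °C; 1 = growth at the plate median or of vehicle wells; lower values mean less growth of the strain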
Conditions: S. cerevisiae deletion strains, growth OD

Measured: normalized growth

C/C=C/C(=O)N(CC)c1ccccc1C
inactive: locus YAL021C, strain ccr4, stronger effect = lower value 1.02 | locus YAL026C, strain drs2, stronger effect = lower value 1.01 | locus YAL030W, strain snc1, stronger effect = lower value 1 | locus YBL061C, strain skt5, stronger effect = lower value 0.995 | locus YBR009C, strain hhf1, stronger effect = lower value 1.02 | locus YBR023C, strain chs3, stronger effect = lower value 1.01 | locus YBR171W, strain sec66, stronger effect = lower value 1 | locus YBR231C, strain swc5, stronger effect = lower value 1 | locus YBR279W, strain paf1, stronger effect = lower value 1 | locus YCL011C, strain gbp2, stronger effect = lower value 0.997 | locus YCL016C, strain dcc1, stronger effect = lower value 0.998 | locus YCL061C, strain MRC1, stronger effect = lower value 1.01 | locus YCL069W, strain vba3, stronger effect = lower value 1.01 | locus YCR088W, strain abp1, stronger effect = lower value 1 | locus YDL005C, strain med2, stronger effect = lower value 1 | locus YDL040C, strain nat1, stronger effect = lower value 1 | locus YDR001C, strain nth1, stronger effect = lower value 1 | locus YDR069C, strain doa4, stronger effect = lower value 1.02 | locus YDR137W, strain rgp1, stronger effect = lower value 1.02 | locus YDR159W, strain sac3, stronger effect = lower value 1 | locus YDR195W, strain ref2 0.986 | locus YDR297W, strain sur2, stronger effect = lower value 1 | locus YDR334W, strain swr1, stronger effect = lower value 0.997 | locus YDR335W, strain msn5, stronger effect = lower value 1.01 | locus YDR392W, strain spt3, stronger effect = lower value 0.942 | locus YEL003W, strain gim4, stronger effect = lower value 1.01 | locus YEL037C, strain rad23, stronger effect = lower value 1.01 | locus YEL061C, strain CIN8 (second series), stronger effect = lower value 1.01 | locus YER015W, strain faa2, stronger effect = lower value 1.01 | locus YER016W, strain bim1, stronger effect = lower value 1.01 | locus YER111C, strain swi4, stronger effect = lower value 0.995 | locus YER155C, strain BEM2 (second series), stronger effect = lower value 1.01 | locus YFR010W, strain ubp6, stronger effect = lower value 1.02 | locus YGL167C, strain pmr1, stronger effect = lower value 1 | locus YGL173C, strain kem1, stronger effect = lower value 1.01 | locus YGL227W, strain vid30, stronger effect = lower value 1.01 | locus YGL240W, strain doc1, stronger effect = lower value 1.02 | locus YGL253W, strain hxk2, stronger effect = lower value 1.01 | locus YHR013C, strain ard1, stronger effect = lower value 1.01 | locus YHR027C, strain rpn1, stronger effect = lower value 1.02 | locus YHR030C, strain SLT2, stronger effect = lower value 1.03 | locus YHR079C, strain IRE1, stronger effect = lower value 1.02 | locus YHR142W, strain chs7, stronger effect = lower value 1.02 | locus YJL092W, strain hpr5, stronger effect = lower value 1 | locus YJL095W, strain BCK1 (second series), stronger effect = lower value 1 | locus YJL095W, strain BCK1, stronger effect = lower value 0.977 | locus YJL115W, strain asf1, stronger effect = lower value 1 | locus YJL129C, strain trk1, stronger effect = lower value 1.03 | locus YJL154C, strain vps35, stronger effect = lower value 1.01 | locus YJL164C, strain tpk1, stronger effect = lower value 1.01 | locus YJL166W, strain qcr8, stronger effect = lower value 1.02 | locus YJL187C, strain SWE1, stronger effect = lower value 1.01 | locus YJR066W, strain TOR1, stronger effect = lower value 0.966 | locus YKL160W, strain elf1, stronger effect = lower value 1.01 | locus YKR026C, strain gcn3, stronger effect = lower value 1.01 | locus YKR091W, strain srl3, stronger effect = lower value 1 | locus YLL001W, strain dnm1, stronger effect = lower value 0.996 | locus YLL026W, stronger effect = lower value 1.01 | locus YLL041C, strain sdh2, stronger effect = lower value 1.01 | locus YLR027C, strain aat2, stronger effect = lower value 0.996 | locus YLR113W, strain HOG1, stronger effect = lower value 0.969 | locus YLR221C, strain rsa3, stronger effect = lower value 1 | locus YLR258W, strain gsy2, stronger effect = lower value 1.01 | locus YLR262C, strain YPT6 (second series), stronger effect = lower value 1 | locus YLR320W, strain mms22, stronger effect = lower value 1 | locus YLR342W, strain FKS1, stronger effect = lower value 1 | locus YLR357W, strain rsc2, stronger effect = lower value 1.02 | locus YLR370C, strain arc18, stronger effect = lower value 1.01 | locus YLR384C, strain iki3, stronger effect = lower value 0.998 | locus YML120C, strain ndi1, stronger effect = lower value 1 | locus YMR058W, strain fet3, stronger effect = lower value 1.02 | locus YMR125W, strain sto1, stronger effect = lower value 1.01 | locus YMR129W, stronger effect = lower value 1 | locus YMR205C, strain PFK2, stronger effect = lower value 1.01 | locus YMR231W, strain pep5, stronger effect = lower value 1.01 | locus YNL071W, strain lat1, stronger effect = lower value 1 | locus YNL183C, strain NPR1, stronger effect = lower value 0.975 | locus YNL209W, strain ssb2, stronger effect = lower value 1 | locus YNL248C, strain rpa49, stronger effect = lower value 0.993 | locus YNL322C, strain KRE1 (second series), stronger effect = lower value 1.01 | locus YNR049C, strain mso1, stronger effect = lower value 1.01 | locus YOR001W, strain rrp6, stronger effect = lower value 1.03 | locus YOR070C, strain gyp1, stronger effect = lower value 1 | locus YOR080W, strain dia2, stronger effect = lower value 1 | locus YOR083W, strain WHI5, stronger effect = lower value 1.02 | locus YOR106W, strain vam3, stronger effect = lower value 1.04 | locus YOR231W, strain MKK1, stronger effect = lower value 1.02 | locus YOR265W, strain rbl2, stronger effect = lower value 1 | locus YOR270C, strain vph1, stronger effect = lower value 0.999 | locus YOR290C, strain snf2, stronger effect = lower value 1.01 | locus YPL051W, strain arl3, stronger effect = lower value 1 | locus YPL078C, strain atp4, stronger effect = lower value 1.02 | locus YPL106C, strain sse1, stronger effect = lower value 1.01 | locus YPL240C, strain hsp82, stronger effect = lower value 1 | locus YPL256C, strain CLN2, stronger effect = lower value 0.986

C[C@H](N)CN1CCc2ccc(Br)cc21
inactive: locus YAL040C, strain CLN3, stronger effect = lower value 0.979 | locus YCL061C, strain MRC1 (second series), stronger effect = lower value 0.992 | locus YDR150W, strain NUM1, stronger effect = lower value 1 | locus YDR363W, strain ESC2, stronger effect = lower value 1.01 | locus YER002W, strain NOP16, stronger effect = lower value 0.992 | locus YGR078C, strain PAC10, stronger effect = lower value 1.02 | locus YJR075W, strain HOC1, stronger effect = lower value 1 | locus YMR307W, strain GAS1, stronger effect = lower value 1 | locus YNL153C, strain GIM3, stronger effect = lower value 0.997 | locus YNL175C, strain NOP13, stronger effect = lower value 1.01 | locus YNL197C, strain WHI3, stronger effect = lower value 1.02 | locus YNL224C, strain SQS1, stronger effect = lower value 1.01 | locus YOR083W, strain WHI5 (second series), stronger effect = lower value 1 | locus YPL055C, strain LGE1, stronger effect = lower value 0.968
